Screens from PubChem BioAssay.
In the library only some 12% were active in any assay of this set; here they are far more common.
PLK1 PBD block: inhibitors of human PLK1 polo-box domain binding; P53350; Potency, µM, for inactives: max response, negative = inhibition, hits mostly inhibitors; AID 720504; hit rate 2.8% among 360,000; Plk1 PBD binding of FITC phosphopeptide, fluorescence polarization; also: series mostly up to about 57 µM; nearly all actives have a fitted effect of over 65% in size
Target sequence (P53350 whole entry, looked up, the tested form may be a part): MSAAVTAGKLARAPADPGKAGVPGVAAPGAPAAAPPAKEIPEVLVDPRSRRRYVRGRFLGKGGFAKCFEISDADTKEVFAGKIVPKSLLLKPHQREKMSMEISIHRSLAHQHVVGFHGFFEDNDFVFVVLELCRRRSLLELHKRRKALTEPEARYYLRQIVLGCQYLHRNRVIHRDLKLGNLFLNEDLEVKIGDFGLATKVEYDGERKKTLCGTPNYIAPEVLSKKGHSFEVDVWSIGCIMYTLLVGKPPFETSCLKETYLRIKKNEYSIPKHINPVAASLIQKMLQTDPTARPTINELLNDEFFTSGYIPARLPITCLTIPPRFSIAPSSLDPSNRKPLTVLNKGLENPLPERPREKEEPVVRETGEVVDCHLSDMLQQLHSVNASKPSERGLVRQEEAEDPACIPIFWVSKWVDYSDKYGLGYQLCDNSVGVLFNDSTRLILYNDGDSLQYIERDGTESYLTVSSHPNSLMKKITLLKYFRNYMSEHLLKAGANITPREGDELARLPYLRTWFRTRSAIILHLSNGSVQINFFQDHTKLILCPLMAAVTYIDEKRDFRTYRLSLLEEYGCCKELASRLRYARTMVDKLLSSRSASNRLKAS
ALDH1A1 block: blocks purified human ALDH1A1 activity. Purified ALDH1A1, NADH fluorescence, propionaldehyde substrate. Potency, µM (top dose mostly 75.3 µM), for inactives: top-dose activity, negative = inhibition, most hits filed as inhibitors. hit rate 7.3% among 220,000. AID 1030; active = well fitted inhibition curve with a large enough effect, not every such curve was filed as active; inconclusive = small, poorly fitted or top-dose-only effect, or another doubt; inactive = no such curve, though single readings can be large or run the other way;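 also: plate controls were no enzyme wells and a reference inhibitor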
Sfp PPTase inh: Sfp phosphopantetheinyl transferase inhibition; Q9F4F7; AID 1490; Biochemical Sfp PPTase activity, qHTS; hit rate 3.5% among 310,000; Potency, µM, without a hit: largest response in the series, negative = inhibition, most hits filed as inhibitors;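 also: the enzyme is Sfp with the accession as filed and its product quenches rhodamine fluorescence; 0% = enzyme reaction without inhibitor and -100% = no enzyme wells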
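Reaction rates are the 30-min fluorescence difference (ex 525, em 598 nm) in wells containing 15 nM Sfp, 5 uM rhodamine-CoA and 12.5 uM BHQ-2-YbbR at pH 7.6 with 10 mM MgCl2.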
Gal4-VP16 FLuc: counter-screen for ROR gamma inhibitors: Gal4-VP16 reporter; Potency, µM (top dose mostly 53.6 µM), for the others: top-dose activity, negative = inhibition, actives largely listed as inhibitors; hit rate 3.5% among 310,000; AID 2546; Drosophila S2 Gal4-VP16 UAS-luciferase, luminescence, 20 h;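 also: Gal4-VP16 expression switched on by copper sulfate through the metallothionein promoter; nearly all actives have a fitted effect of over 50% in size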
RORgamma inh: inhibitors of mouse ROR gamma transcriptional activity; Drosophila S2 Gal4-RORgamma UAS-luciferase reporter, 20 h; AID 2551; Potency, µM (titrated, usually from 53.6 µM), inactives show at the top dose activity change, negative = inhibition, actives largely listed as inhibitors; P51450; hit rate 5.4% among 310,000; also: nearly all actives have a fitted effect of over 60% in size
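In this cell-based reporter format, copper sulfate (700 uM final) drives Gal4–ROR gamma fusion expression from a metallothionein promoter in Drosophila Schneider cells; compounds preincubated 1 hr, reporter read after 20 hr at ambient temperature.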
The depositor's hits bear a star; ? = inconclusive; . = no result shown; [ ] = another dose, or the depositor's remark. Unless noted, calls follow the shape of the dose curve; as a rule, active = well fitted curve in the direction sought with a large enough effect; inconclusive = small, poorly fitted or top-dose-only effect, or another doubt; inactive = no such curve, though single readings can be large; an effect the other way counts as inactive or inconclusive. Unless noted, % is scaled to controls: 0 for no effect and ±100 for the full control effect; potency is read from the fitted curve at half-maximal effect.

SMILES	PLK1 PBD block	ALDH1A1 block	Sfp PPTase inh	Gal4-VP16 FLuc	RORgamma inh
O=C(O)c1cccc(-n2c(-c3cnccn3)n[nH]c2=S)c1	-15.1%	-2.7%	28.2µM*	-10.1%	-18.4%
CC(C)(CNC(=O)c1cccc(S(=O)(=O)Nc2ccc(SC(F)F)cc2)c1)N1CCOCC1	13.4µM*	.	.	.	.
Cc1cc(Br)ccc1NC(=O)CN(C)C(=O)c1cccc(S(=O)(=O)N2CCN(C)CC2)c1	-11.2%	.	.	.	.
CC(C)CC(=O)Nc1cccc(-c2nc3ccccc3[nH]2)c1	26.7µM*	.	15.1%	-13.0%	-0.6%
COc1ncnc2c1ncn2CCCNCc1ccccn1	-10.0%	.	.	.	.
Cn1c(=O)c(-c2cc(F)cc(F)c2)nc2cnc(Oc3cccc(Cl)c3)nc21	.	?	-1.3%	11.3%	-14.6%
O=[n+]1ccn([O-])c2ccccc21	.	.	4.0%	1.9%	-0.2%
Cc1ccc(S(=O)(=O)Nc2ccc3c4c(cccc24)CC3)c(C)c1	-6.4%	.	.	.	.
CCNc1nc(SC(C)C(=O)OC)nc(N(C)C)n1 (stereo not drawn)	-2.8%	6.6%	7.0%	2.6%	33.7%
COc1ncc2nc(C)c(=O)n(C)c2n1	.	-10.7%	11.1%	-4.6%	-6.5%
Cc1ccc(C)c(S(=O)(=O)N2CCN(C(=O)c3cccnc3)CC2)c1	-5.8%	.	9.5%	-2.5%	21.7%
O=C1CC(Nc2ccc(N3CCOCC3)cc2)C(=O)N1c1cccc(C(F)(F)F)c1 (stereo not drawn)	-15.4%	8.91µM*	?	-6.5%	-2.8%
O=c1[nH]c2cc3c(cc2cc1CN(Cc1ccccc1)Cc1nnnn1Cc1ccco1)OCCO3	?	?	11.2µM*	28.0%	?
CNCCCNC(=O)c1ccc(/C=N/O)nc1	-12.7%	4.3%	79.4µM*	3.7%	-0.7%
CC(C)CC(=O)NC(=S)NCCc1ccccc1	-10.6%	-2.7%	-8.0%	7.94µM*	1.78µM*
CCC(c1nnnn1Cc1ccccc1)N(Cc1ccco1)Cc1cc2cc(OC)ccc2[nH]c1=O (stereo not drawn)	0.5%	?	-21.7%	4.3%	8.9%
O=C(NNC(=O)c1cc(-c2ccncc2)nc2ccccc12)c1ccccc1F	3.5%	.	.	.	.
CC1(C)C=C2C(=NN(c3ccccc3)C(N)=C2C#N)CO1	?	.	44.7µM*	-25.9%	?
Clc1ccc(C2=NNC(=NCC3CCCO3)SC2)cc1 (stereo not drawn)	?	8.91µM*	-17.4%	?	?
Cc1cccc(NC(=S)NN(Cc2ccccc2)c2ccccc2)c1C	-5.0%	?	11.6%	3.55µM*	3.55µM*
O=C(O)c1cc([N+](=O)[O-])c(NCCC2=CCCCC2)c([N+](=O)[O-])c1	-14.7%	10µM*	-22.1%	7.4%	8.9%
COc1ccc(OC)c(NC(=O)N2CCCC(C(=O)c3ccccc3OC)C2)c1 (stereo not drawn)	-13.1%	12.6µM*	-2.7%	-2.9%	9.5%
COc1ccccc1NS(=O)(=O)c1cc(NC(=O)c2ccncc2)ccc1N1CCCC1	16.8µM*	11.2µM*	14.1µM*	-15.9%	0.5%
CC(C)(C)c1ccc(N2C[C@@H](COc3ccc(C(=O)O)cc3)CC2=O)cc1	.	.	23.2%	-6.9%	-0.2%
O=C1C(Cc2ccccc2)Nc2ncnc(N3CCCCC3)c2N1Cc1ccc(Cl)cc1 (stereo not drawn)	0.9%	.	.	.	.
SMILES	PLK1 PBD block	ALDH1A1 block	Sfp PPTase inh	Gal4-VP16 FLuc	RORgamma inh
CC(=O)N1CCc2cc(S(=O)(=O)C(C)CC(=O)NCc3ccco3)ccc21 (stereo not drawn)	-4.3%	.	.	.	.
CSc1ccc(/C=C2/C(C)=C(CC(=O)O)c3cc(F)ccc32)cc1	.	-4.4%	-10.3%	-0.8%	5.3%
CCOC(=O)c1c(C)oc2c1c1c(c3ccccc32)OCN(Cc2cccnc2)C1	4.74µM*	0.199µM*	?	7.94µM*	1.78µM*
O=C(N/N=C/c1ccc[nH]1)c1cc(-c2ccc(Cl)cc2)nc2ccccc12	-10.4%	3.4%	19.2%	5.62µM*	1.41µM*
CC(C)c1cc(=O)n2[nH]c(N)nc2n1	-20.6%	21.4%	79.4µM*	-8.3%	0.7%
CCc1ccc(N(C(=O)c2csnn2)C(C(=O)NC(C)(C)C)c2ccncc2)cc1 (stereo not drawn)	-3.0%	?	9.8%	-10.1%	19.1%
Cc1nc2cc(NC(=O)N3CCN(c4ccccn4)CC3)ccc2o1	-5.9%	4.5%	13.4%	8.0%	0.8%
CCCCc1ccc(/C(C)=N/Nc2cc(N3CCOCC3)nc(C)n2)cc1	-1.3%	.	-5.4%	?	12.6µM*
Clc1cccc(C=NC=Nc2cccc(Cl)c2)c1	.	9.4%	-21.9%	-6.7%	0.3%
CCn1c(O)c(/C=N/n2cnnc2)sc1=S	-24.0%	-27.5%	44.7µM*	-2.1%	?
C=CCNC(=S)NNC(=O)c1cc(-c2cccnc2)nc2ccccc12	-8.8%	.	27.4%	-21.9%	-42.4%
